Shown are actives, neighbours in structure and some others; about 2.4% of the full set was active somewhere.
D2 PAM-1 = positively modulates the human D2 dopamine receptor allosterically; P14416; HEK293 T-REx D2, calcium flux, EC20 dopamine potentiation; potentiation, % at 10 µM; hit rate 0.34% among 340,000; AID 485347;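 active means potentiation over 3 SD above the plate norm, cut at about 30% in these data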; further: 0% is about no effect
Target sequence (P14416 whole entry, looked up): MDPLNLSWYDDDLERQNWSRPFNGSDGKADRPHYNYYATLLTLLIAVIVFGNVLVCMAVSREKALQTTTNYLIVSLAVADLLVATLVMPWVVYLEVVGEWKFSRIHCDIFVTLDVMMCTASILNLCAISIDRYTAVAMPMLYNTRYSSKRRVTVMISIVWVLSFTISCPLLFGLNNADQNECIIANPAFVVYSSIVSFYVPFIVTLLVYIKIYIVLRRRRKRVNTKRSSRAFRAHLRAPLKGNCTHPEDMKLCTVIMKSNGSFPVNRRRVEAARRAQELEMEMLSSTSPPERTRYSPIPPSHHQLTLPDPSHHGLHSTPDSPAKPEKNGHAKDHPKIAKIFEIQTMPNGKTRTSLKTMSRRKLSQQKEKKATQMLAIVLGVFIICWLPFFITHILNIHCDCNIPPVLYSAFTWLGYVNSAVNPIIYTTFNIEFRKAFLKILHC
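Primary screen. Calcium kinetics in induced HEK293 T-REx D2 cells: compound pre-addition 180 s, EC20 dopamine, 180 s more.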
D2 ag-1 = D2 dopamine receptor (human) agonism | P14416 | HEK293 T-REx D2 cells, calcium flux agonist mode | activation, % at 2 µM | hit rate 0.53% among 340,000;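 active means activation over 3 SD above normal in the single-dose calcium agonist read, cut at about 30% in these data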; further: 0% is about no effect
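Agonism scored from kinetic calcium signal (1 read/sec, 180 s) following compound pin transfer, after a 10 s baseline. Cells: HEK293 Trex line expressing inducible D2 receptor coupled to calcium, dye-loaded after overnight culture at 30 C.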
D2 PAM-2 = positive allosteric modulators of human D2 dopamine receptor. P14416. potentiation, % (concentration not given with the values). DiscoveRx D2 beta-arrestin cells, luminescence, 90 min; 100% = 57 uM dopamine signal. hit rate 0.23% among 360,000; in the data active means potentiation above about 50%; inconclusive means mostly about 30% to 49%
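PathHunter beta-arrestin assay in DiscoveRx D2 cells. Compounds were added with an EC20 of dopamine (50 nM final) for 90 min at 37 deg C. Luminescence was read 1 h after detection reagent, with 57 uM dopamine as the EC100 control.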
D2 antag = antagonists of human D2 dopamine receptor. P14416. HEK293 TREx D2 cells, calcium flux, dopamine EC80. inhibition, % at 10 µM. hit rate 2% among 340,000. AID 485344; in the data active means inhibition above about 30%; inactive means below that, where a call was filed; further: 0% is about no effect
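Calcium flux kinetic readout in an inducible HEK293 TREx D2 line plated overnight at 30 C. After 180 s compound exposure, an EC80 dopamine challenge follows with another 180 s kinetic read to detect antagonism.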
D2 ag-2 = agonists of human D2 dopamine receptor (beta-arrestin); P14416; DiscoveRx PathHunter D2 beta-arrestin, luminescence, 90 min; 100% = 57 uM dopamine signal; activation, % (concentration not given with the values); hit rate 0.084% among 360,000; AID 624465; in the data active means activation above about 40%; inconclusive means between about 15% and that limit
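DiscoveRx PathHunter D2 beta-arrestin cells (2,100/well) attached overnight, then compound-stimulated 90 min at 37 C in HBSS/10 mM HEPES/0.1% Tween-20 buffer; beta-galactosidase complementation read by luminescence after 1 h at ambient temperature. Dopamine 57 uM final (EC100) as control.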
D3 arrestin ag = D3 receptor agonism confirmed, beta-arrestin readout; shares compounds with D2 ag-1; DiscoveRx D3 beta-arrestin cells, luminescence, 90 min; Potency, µM (highest dose often 76.9 µM), without a hit: at the highest dose activation, usual class: activators; hit rate 4% among 2,300;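 further: potency means the concentration at half of the fitted maximal effect; 100% = dopamine control response; nearly all actives have a fitted effect of over 70% in size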
D2 ag-3 = D2 receptor agonism, beta-arrestin counterscreen. shares compounds with D2 ag-1. DiscoveRx PathHunter D2 beta-arrestin, luminescence, 90 min; response scale: percent relative to full dopamine signal. Potency, µM (highest dose often 76.9 µM), for inactives: top-dose activation, hits mostly activators. hit rate 5.9% among 2,300. AID 720507; further: potency means the concentration at half of the fitted maximal effect; % of control where 0% means no effect; nearly all actives have a fitted effect of over 70% in size
An asterisk follows results filed as active; ? = inconclusive; . = no result given. Unless noted, the call rests on the fitted dose curve; in most records, active means well fitted activation curve with a large enough effect; inconclusive means small, poorly fitted or top-dose-only effect; inactive means flat fitted curve, though single readings scatter.

SMILES	D2 PAM-1	D2 ag-1	D2 PAM-2	D2 antag	D2 ag-2	D3 arrestin ag	D2 ag-3
OC(COc1ccc2ccccc2c1)CN1CCN(c2ccc(F)cc2)CC1 (stereo not given)	-27	53*	4	20	1	?	30%
Cc1ccc(NC(=O)CN2CCc3ccccc3C2)cc1S(=O)(=O)N(C)C	-22	47*	-9	18	8	30%	29%
CC(=O)c1cccc(NC(=S)N2CCC(Cc3ccccc3)CC2)c1	-8	0	-17	8	-2	.	.
COc1ccc(S(=O)(=O)N2CCCCCC2)cc1C(=O)N(C)Cc1c(F)cccc1Cl	17	0	0	-16	1	.	.
COc1cc(C2NC(=O)NC(C)=C2C(=O)OCc2ccc(C)cc2)cc(OC)c1O (stereo not given)	23	1	-3	-6	0	.	.
CC(=O)Nc1ccc(NC(=O)CN2CCN(c3ccccn3)CC2)cc1	-19	82*	11	84*	?	?	?
CCOC(=O)C1=CCN(Cc2ccccc2)CC1	-17	83*	13	101*	77*	19%	?
COc1ccccc1C1C(C(=O)Nc2ccccc2)=C(C)Nc2nc(-c3ccccc3)nn21 (stereo not given)	9	-2	.	.	.	.	.
COc1ccc(-c2nc(CN3CCN(C(=O)c4ccco4)CC3)c(C)o2)cc1OC	3	0	3	12	1	.	.
Oc1ccc(/C=N/N2CCCCC2)c(O)c1O	.	.	9	.	2	.	.
COc1cc(C(=O)Nc2ccc(C)cc2)c2ccccc2n1	4	0	-1	2	2	.	.
C[C@]12CCC(O)CC1CCC1C2CC[C@]2(C)C(c3cc(C(F)(F)F)n[nH]3)CCC12 (stereo not given in full)	11	16	5	44*	-3	?	?
COc1ccc(C2CC(O)(c3ccccc3)Oc3cc(OC)cc(OC)c32)cc1 (stereo not given)	10	0	2	4	5	19%	4%
NCCCn1cnc2ccccc21	.	1	-1	3	-5	-2%	1%
O=C(Nc1cccc([N+](=O)[O-])c1)Nc1cccc([N+](=O)[O-])c1	-2	3	-10	25	-10	.	.
O=C(c1cccc(S(=O)(=O)Nc2ccccc2Cl)c1)N1CCN(c2ccccc2O)CC1	7	0	-1	14	15	11%	8%
CCN(CC)CCCNC(=O)CC1Sc2ccccc2NC1=O (stereo not given)	-10	22	-5	17	1	-13%	6%
CC(C)c1nn2c(=O)cc(COC(=O)c3cccs3)nc2s1	12	0	.	.	.	.	.
COc1cccc(NC(=O)CN(C)C(=O)CCC(=O)c2cc(C)sc2C)c1	9	-1	-10	-20	2	-4%	-2%
COC(=O)c1cc2c(ccn2-c2ccc(F)cc2)n1Cc1ccc(OC)cc1	3	5	-6	28	4	-14%	?
COC(=O)c1c(NC(C)=O)sc2c1CCN(Cc1ccccc1)C2	-21	38*	-9	-24	0	7%	12%
Cc1ccc2c(c1)C(O)(CC(=O)/C=C/C=C/c1ccccc1)C(=O)N2 (stereo not given)	-11	48*	-5	45*	-1	-10%	-6%
O=[N+]([O-])c1cccnc1N1CCN(Cc2ccc3c(c2)OCO3)CC1	-25	89*	10	92*	44*	-5%	?
COc1ccc(CCNCc2c(C(=O)O)c(C)n(Cc3c(F)cccc3Cl)c2C)cc1OC	.	-1	.	.	.	.	.
Cc1cc(C)cc(NC(=O)CN2CCN(c3ncccn3)CC2)c1	5	-1	-4	-2	7	.	.
O=C(NC1CCN(C(=O)NCc2ccccc2)CC1)c1cccc(F)c1	.	1	-3	2	-3	.	.
COC(=O)[C@@H](N)Cc1ccc(O)c(O)c1	-21	74*	-6	81*	-8	?	21%

Screening results deposited in PubChem BioAssay by National Center for Advancing Translational Sciences (NCATS).
